Source: PubChem BioAssay (National Center for Advancing Translational Sciences (NCATS))
DT40 TDP1 CPT – growth inhibition of DT40 Tdp1-/-;hTDP1 cells with camptothecin (screen for TDP1 inhibitors); chicken DT40 Tdp1-/-;hTDP1 cells + 20 nM CPT, ATP luminescence, 48 h; Potency, µM (highest dose often 46.2 µM), for inactives: at the top dose activity change, negative = growth inhibition, actives largely listed as inhibitors; 420,000 compounds, 12% hits; also: potency is read from the fitted curve at half-maximal effect; nearly all actives have a fitted effect of over 55% in size
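Chicken DT40 Tdp1-/- cells complemented with human TDP1, 400 cells/well, exposed to compounds plus 20 nM camptothecin for at least 48 h at 37 C; viability read as ATP content by CellTiter-Glo luminescence.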
DT40 TDP1 no CPT – qHTS for Inhibitors of human tyrosyl-DNA phosphodiesterase 1 (TDP1): qHTS in cells in absence of CPT. DT40 Tdp1-/- hTDP1 cells, no CPT, ATP luminescence, 48 h. Potency, µM (series often up to 46.2 µM), for inactives: at the highest dose activity change, negative = growth inhibition, actives largely listed as inhibitors. 420,000 compounds, 15% hits. AID 686978, 2013; also: potency is read from the fitted curve at half-maximal effect; nearly all actives have a fitted effect of over 55% in size
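A cellular qHTS used chicken DT40 cells lacking endogenous Tdp1 but carrying stably transfected human TDP1. Compounds were applied without camptothecin, and cell growth kinetics were judged by ATP-dependent luminescence after ≥48 hr.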
HT1080 IDH1KD tx – kills HT-1080 cells with IDH1 knockdown; HT-1080 IDH1 knockdown viability, ATP luminescence, 48 h; Potency, µM (titrated, usually from 46.1 µM), inactives show top-dose activity, negative = toxicity, hits mostly cytotoxic; 360,000 compounds, 2% hits;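 also: potency is read from the fitted curve at half-maximal effect; 0% = DMSO wells and -100% = cell-free medium wells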
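Luminescent ATP read-out (CellTiter-Glo, 10 min at room temperature) after 48 h compound exposure at 37 °C gave viability of IDH1-knockdown HT-1080 cells. Activity was normalised to DMSO and cell-free wells, then fitted as concentration-response curves.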
IL-1B inflam inh – inflammasome signaling inhibition, IL-1 beta readout; activity change, % at 57.5 µM; 360,000 compounds, 4.7% hits; AID 743279; THP-1 LPS/ATP IL-1B secretion, AlphaLISA, 16 h; stronger effect = lower value; in the data active = activity change below about -50%; inconclusive = mostly about -30% to -49%
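Secreted IL-1B measured by AlphaLISA bead assay after 16 h compound exposure of THP-1 cells; compounds (final up to 57.5 uM) added 1 h before LPS (250 ng/mL) and ATP (1.25 mM) stimulation; lower signal means less secretion.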
HT1080-NT tox – kills 2HG-producing HT-1080-NT fibrosarcoma cells | HT-1080-NT fibrosarcoma viability, CellTiter-Glo ATP luminescence, 48 h | Potency, µM (titrated, usually from 46.1 µM), without a hit: at the top dose activity, negative = less viability, hits mostly cytotoxic | 360,000 compounds, 1.6% hits;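 also: NT is the 2HG producing partner of a matched IDH1 knockdown line; potency is read from the fitted curve at half-maximal effect; 0% = DMSO-treated cells and -100% = media-only wells without cells; nearly all actives have a fitted effect of over 55% in size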
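Viability by CellTiter-Glo luminescence after 48 h compound exposure at 37C of HT-1080-NT cells (750/well, RPMI, 5% FBS). % activity scaled between DMSO wells and medium-only wells, then curve-fitted and categorized by curve class.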
Active calls of the source: *; ? = inconclusive; nt = not tested or not shown; ! = a repeat was not active; [ ] = another dose, or the depositor's remark. A selection: hits, their analogues and other compounds. The true share with any hit is near 19%. Unless noted, calls follow the shape of the dose curve; as a rule, active = well fitted curve in the direction sought with a large enough effect; inconclusive = small, poorly fitted or top-dose-only effect, or another doubt; inactive = no such curve, though single readings can be large; an effect the other way counts as inactive or inconclusive. Unless noted, % is scaled to controls: 0 for no effect and ±100 for the full control effect.

SMILES | DT40 TDP1 CPT | DT40 TDP1 no CPT | HT1080 IDH1KD tx | IL-1B inflam inh | HT1080-NT tox
O=C(CNC(=O)OCc1ccccc1)Nc1ccc(Br)cc1C(=O)c1ccccc1Cl | ? | ? | ? | -6.6 | -28.7%
COc1ccc(-c2cc3nc(C)c(CCC(=O)N4CCN(c5cc(C)ccc5C)CC4)c(C)n3n2)c(OC)c1 | 8.2µM* | 9.2µM* | nt | nt | nt
CC1=C2[C@@H]3OC(=O)[C@H](C)C3CC[C@@]2(C)C=CC1=O (some centres not stated) | 3.9% | -25.0% | 5.5% | -2.5 | 10.4%
Cc1nc2ccccc2c(=O)n1-c1ccc(Cl)cc1[N+](=O)[O-] | ? | ? | 4.8% | 0.0 | -0.9%
O=C(Cc1ccc(Cl)c(Cl)c1)N1CCCC[C@H]1CN1CCCC1 | 26.6µM* | 26.6µM* | nt | nt | nt
N#CC1(N2CCCCC2)CCCCC1 | -3.5% | -0.2% | nt | nt | nt
COc1cccc(C(=O)c2c(N)c(-c3nc(-c4ccccc4)cs3)c3ccccn23)c1 | ? | 20.6µM* | nt | nt | nt
Cc1nn(Cc2ccccc2)c(C)c1C(=O)NCc1ccccc1F | -2.6% | -19.8% | 15.0% | -22.9 | 15.3%
CCCC(C)C1C(C#N)=C(N)Oc2c1c(=O)oc1ccccc21 (configuration not stated) | -16.5% | ? | 7.5%[9.24 µM] | 1.3 | -2.7%
CN1C(=O)NC(=O)C(C)(C2=CCCCC2)C1=O (configuration not stated) | -8.8% | -7.2% | 8.0% | 1.2 | ?
O=C(Nc1ccc(Cl)cc1)C1CCN(C(=O)c2cccs2)CC1 | -25.6% | ? | -16.5% | -12.9 | -3.1%
CC(O)(c1ccncc1)c1nc(-c2cccc(C(F)(F)F)c2)cs1 (configuration not stated) | 23.1µM* | 20.6µM* | -15.4% | 2.0 | 2.0%
O=C(N[C@@H]1N=C(c2ccccc2F)c2cccc3c2N(CC3)C1=O)c1cc2ccccc2[nH]1 | -15.3% | ? | nt | nt | nt
CC(C)(C)c1cc(C=C(C#N)C#N)cc(C(C)(C)C)c1O | 0.651µM* | 0.651µM* | 2.06µM* | -76.9* | 1.16µM*
CCCCCCCCCCCCCCCCOC[C@@H](O)COP(=O)([O-])OCC[N+](C)(C)C | -15.2%[4.12 µM] | 0.2%[4.12 µM] | nt | nt | nt
COC(=O)c1cn(S(=O)(=O)c2ccccc2)c2ccccc12 | ? | 25.9µM* | -4.7% | -2.2 | -6.8%
Cc1nn(CC(C)C)c(Cl)c1C(=O)NC1CCC(C)CC1 (configuration not stated) | 7.1% | -9.1% | 10.7% | 33.1 | 16.2%
NCCNc1ccc([N+](=O)[O-])c2cccnc12 | ? | 20.6µM* | -24.7% | -28.3 | -27.7%
C[C@]12CCC(=O)C=C1CC[C@@H]1[C@@H]2CC[C@@]2(C)[C@H]1CC[C@]2(C)O | ? | ? | -10.0% | 35.4 | 5.3%
c1ccc(CN2Cc3ccccc3-n3nncc3C2)cc1 | -4.7% | ? | -3.2% | 13.0 | -2.1%
COC(=O)c1c(NC(=O)C2CC=CCC2C(=O)O)sc2c1CCCCC2 (configuration not stated) | -22.8% | ? | -2.8% | -1.1 | -0.1%
C=CCn1c(O)c(C(CC)=Nc2ccc(N(C)C)cc2)c(=O)[nH]c1=O | -21.1% | ? | -3.3% | nt | -0.2%
CCOC(=O)c1cnc2c(ccc3ccccc32)c1Nc1ccc(N(C)C)cc1 | 14.6µM* | ? | nt | nt | nt
COCCOC(=O)C1=C(N)Oc2c(c(=O)oc3ccccc23)C1c1ccncc1 (configuration not stated) | -17.0% | -13.4% | 5.0% | 14.2 | 6.9%
COc1ccc(-c2cc(C(=O)N3CCN(c4ccccc4OC)CC3)c3cc(C(C)C)ccc3n2)cc1 | 23.1µM* | 20.6µM* | nt | nt | nt
SMILES | DT40 TDP1 CPT | DT40 TDP1 no CPT | HT1080 IDH1KD tx | IL-1B inflam inh | HT1080-NT tox
O=C(CCN1CC2CCC(CC2)C1)c1cccs1 | 2.06µM* | 4.11µM* | ? | -29.1 | 20.1%
Clc1ccc(NC2=NCCCS2)cc1Cl | -25.6% | ? | 4.9% | -20.0 | -15.6%
CC1Cc2ccccc2N1Cc1cccc(S(=O)(=O)N(C)C)c1 (configuration not stated) | ? | ? | -23.0% | -1.0 | -26.6%
O=C(NCCSc1c(-c2ccccc2)[nH]c2ccccc12)c1ccc(S(=O)(=O)N2CCOCC2)cc1 | 5.8µM* | 8.2µM* | nt | nt | nt
CCOc1ccc(-c2c(C)n(-c3ccc(OCC)cc3)c3[n+]2CCCCC3)cc1 | 0.206µM* | 0.164µM* | ? | -92.3* | 14.6µM*
CC(=O)O[C@@H]1/C=C/[C@](C)(O)C[C@@H](C)C/C=C/[C@H]2[C@@H]3O[C@]3(C)[C@@H](C)[C@H]3[C@H](Cc4ccccc4)NC(=O)[C@@]312 | 0.517µM* | 0.461µM* | ? | -0.4 | -20.8%
Nc1ncc([N+](=O)[O-])s1 | -22.7% | -10.4% | 3.3% | 13.0 | 1.8%
CCOc1ccc(-c2cc(C(=O)N3CCN(c4cccc(C(F)(F)F)c4)CC3)c3ccccc3n2)cc1 | 5.17µM* | 4.61µM* | nt | nt | nt
CCCCC(CC)COP(=O)(OCC(CC)CCCC)OCC(CC)CCCC (configuration not stated) | ? | ? | -4.2% | -72.4* | ?
CC(=O)c1cccc(-c2ccnc3c2CC(C(=O)NCCc2ccccc2)O3)c1 (configuration not stated) | 4.61µM* | 3.66µM* | ? | 93.1 | ?
C[C@]1(O)CCC2C3CC[C@@H]4CC(=O)CC[C@]4(C)C3CC[C@@]21C (some centres not stated) | 18.4µM* | ? | 3.5% | 13.6 | 11.1%
N#CC(C#N)=Cc1ccc(O)c(O)c1 | 21.1µM*! | 18.8µM*! | -19.8% | 8.7 | -3.0%
CCOP(=O)(Nc1ccc2c(c1)C(=NNC(N)=S)c1ccccc1-2)OCC | 18.4µM* | 9.2µM* | ? | 0.0 | ?
NC(=NCCCC(N)C(=O)O)N[N+](=O)[O-] (configuration not stated) | -18.9% | -3.9% | nt | nt | nt
COC(=O)N1CCN(C(=O)Cc2ccc(Cl)c(Cl)c2)[C@H](CN2CCCC2)C1 | -20.6% | ? | nt | nt | nt
CC/C(=N\Nc1ccccc1)c1c(O)[nH]c(=O)[nH]c1=O | -8.2% | 0.9% | 3.26µM* | -12.4 | ?
CC(CCc1ccccc1)NC(C)C(O)c1ccc(O)cc1 (configuration not stated) | ? | 23.1µM*! | -1.4% | -23.0 | 0.2%
COc1ccc(C(C)=O)cc1CC(C(=O)c1ccc(F)cc1)N(C)C (configuration not stated) | 0.9% | -7.2% | 7.3% | 22.3 | 0.0%
CCCCC(CC)CNCC(O)c1ccccc1 (configuration not stated) | -1.9% | -20.6% | 6.4% | 14.2 | -0.7%
CC(C)c1ccc(Oc2cccc3c2S(=O)(=O)N(C2CCCC2)CC(COCc2ccccc2)O3)cc1 (configuration not stated) | 10.3µM* | 9.2µM* | -0.1% | -23.7 | -6.3%
C[C@]12CC[C@H]3C(=CCc4cc(O)ccc43)[C@@H]1CCC2=O | ? | ? | -21.1% | -0.2 | ?
CN(C)C(=O)Oc1ccc(C(=O)c2ccccc2)cc1 | -5.5% | -7.5% | 0.0% | -5.7 | 1.0%
